In all, about 310,000 compounds went through this assay and about 14,000 (4.5%) showed an effect of 50% or more. Effects have a minus sign here. This excerpt belongs to a sample that is enriched for strong results.
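Further: peak tail current of the secondary pulse compared with the same well before compound.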

The assay deals with human ether-à-go-go-related gene (hERG) potassium channel (human, UniProt Q12809). Put plainly: primary screen, population patch clamp on CHO cells stably expressing hERG; higher = less effect of the substance.
Sequence of human ether-à-go-go-related gene (hERG) potassium channel (Q12809 whole entry, looked up): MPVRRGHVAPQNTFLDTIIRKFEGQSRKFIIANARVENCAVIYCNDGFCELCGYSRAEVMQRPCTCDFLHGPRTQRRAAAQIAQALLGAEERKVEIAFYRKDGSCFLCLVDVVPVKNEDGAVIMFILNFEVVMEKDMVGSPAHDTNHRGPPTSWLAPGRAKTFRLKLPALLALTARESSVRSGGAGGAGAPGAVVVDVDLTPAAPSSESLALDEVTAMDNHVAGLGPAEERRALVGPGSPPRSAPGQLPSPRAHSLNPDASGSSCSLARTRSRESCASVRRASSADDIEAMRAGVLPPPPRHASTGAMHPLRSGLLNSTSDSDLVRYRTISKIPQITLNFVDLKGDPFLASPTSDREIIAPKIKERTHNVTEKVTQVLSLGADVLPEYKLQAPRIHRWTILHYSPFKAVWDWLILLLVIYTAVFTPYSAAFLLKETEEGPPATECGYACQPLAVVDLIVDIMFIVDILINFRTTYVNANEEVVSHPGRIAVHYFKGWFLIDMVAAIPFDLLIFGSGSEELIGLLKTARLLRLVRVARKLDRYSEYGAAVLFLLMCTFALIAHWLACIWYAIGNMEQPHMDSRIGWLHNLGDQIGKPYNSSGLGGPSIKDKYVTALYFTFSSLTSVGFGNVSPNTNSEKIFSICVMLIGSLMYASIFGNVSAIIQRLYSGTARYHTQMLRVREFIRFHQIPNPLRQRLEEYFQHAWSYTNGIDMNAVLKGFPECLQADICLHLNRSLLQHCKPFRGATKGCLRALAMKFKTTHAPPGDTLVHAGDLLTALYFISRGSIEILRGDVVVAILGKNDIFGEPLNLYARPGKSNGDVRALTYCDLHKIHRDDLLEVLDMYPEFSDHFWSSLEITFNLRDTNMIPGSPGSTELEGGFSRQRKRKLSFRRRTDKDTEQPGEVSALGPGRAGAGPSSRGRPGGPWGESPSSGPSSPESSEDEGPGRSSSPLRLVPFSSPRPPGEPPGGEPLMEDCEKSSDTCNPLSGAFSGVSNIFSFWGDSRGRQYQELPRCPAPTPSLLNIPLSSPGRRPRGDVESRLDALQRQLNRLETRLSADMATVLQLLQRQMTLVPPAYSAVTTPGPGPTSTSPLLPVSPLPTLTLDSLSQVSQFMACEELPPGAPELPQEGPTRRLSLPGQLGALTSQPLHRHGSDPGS
Take `COc1cc(NC(=O)COC(=O)/C=C/c2ccc(Cl)cc2Cl)cc(OC)c1`: the “hERG current change (%, negative = inhibition) at 10uM” value is reported as 5.23%. As for `O=C(c1ccc(F)cc1)C1CCN(C(=O)c2ccc(F)cc2)CC1`, the figure is -22.7%; as for `C=CCN(c1ccccc1)S(=O)(=O)c1ccc2c(c1)NC(=O)C(C)C(=O)N2` (centres unmarked), -4.47%. As to `O=C(NNc1cccc(Cl)n1)C(F)(F)F`, the “hERG current change (%, negative = inhibition) at 10uM” value was 17.2%. The figure for `CCOC(=O)c1cc(-c2ccc(OC)cc2)nn1-c1ccc(C(=O)O)cc1` is 16.3%; for `O=c1ccc(-c2ccc(S(=O)(=O)Nc3cccc(Br)c3)o2)n[nH]1` it is 14.8%. For `CS(=O)(=O)N(CC(=O)NCCC1=CCCCC1)c1cccc([N+](=O)[O-])c1`, the “hERG current change (%, negative = inhibition) at 10uM” value is given as -32.4%.

`Cl.OC(c1ccccc1)(c1ccc(F)cc1)C(c1ccccc1)N1CCOCC1` (centres unmarked): the “hERG current change (%, negative = inhibition) at 10uM” value came out at 16.8%. As for `COc1nnc(-c2ccc(N3CCOCC3)c(NC(=O)c3ccccc3)c2)c2ccccc12`, the figure is -19.5%.

For `CC(=O)c1cc(CN2CCN(CCC(C)C)C(CCO)C2)cs1` (centres unmarked), the “hERG current change (%, negative = inhibition) at 10uM” value is given as -5.53%. For the compound `Cc1cc(S(=O)(=O)NCC(C)C)ccc1OCC(=O)NCC1CCCO1` (centres unmarked), the “hERG current change (%, negative = inhibition) at 10uM” value amounted to 8.03%. For the compound `C#C[C@]1(O)CC[C@H]2[C@@H]3CCC4=Cc5nc6nc7ccccc7n6cc5C[C@]4(C)[C@H]3CC[C@@]21C`, the “hERG current change (%, negative = inhibition) at 10uM” value is given as -56.8%. As for `O=C(OCC(=O)N1CCCC1=O)c1nc(Cl)c(Cl)c(Cl)c1Cl`, the figure is -60.4%. On to `CCOc1ccccc1NC(=O)Cc1cccs1`, for which the “hERG current change (%, negative = inhibition) at 10uM” value turned out to be 3.18%. As for `COc1ccc(NC(=S)NC(NC(=O)CCl)C(Cl)(Cl)Cl)c([N+](=O)[O-])c1` (centres unmarked), the “hERG current change (%, negative = inhibition) at 10uM” value is reported as 17.2%.

Take `O=C(c1ccco1)N1CCN(Cc2nc3cc(Cl)ccc3c(=O)[nH]2)CC1`: the “hERG current change (%, negative = inhibition) at 10uM” value is listed as -61.8%. Turning to `CCN(CC(=O)NCc1cccs1)C(=O)c1ccc(S(=O)(=O)Nc2ccccc2Cl)cc1`, the “hERG current change (%, negative = inhibition) at 10uM” value is given as -26.8%. Regarding `Cc1cccc2cc(CN(CCCN(C)C)C(=S)NCCc3ccccc3)c(=O)[nH]c12`, the “hERG current change (%, negative = inhibition) at 10uM” value was -72%. Turning to `OC1(c2ccccn2)COc2ccccc2O1` (centres unmarked), the “hERG current change (%, negative = inhibition) at 10uM” value is -10.5%. Take `Cc1ccc(NC(=O)c2cc(=O)n(Cc3ccccc3)c(=O)[nH]2)cc1C`: the “hERG current change (%, negative = inhibition) at 10uM” value was 35.8%. The figure for `N/C(=N\S(=O)(=O)c1ccccc1)c1ccc([N+](=O)[O-])cc1` is -30%; for `NC(=O)c1ccccc1NC(=O)N1CCOCC1` it is -2.02%; for `CS(=O)(=O)N1CCC(C(=O)Nc2cccc(F)c2)CC1` it is 15.2%. Take `CCCCNCCOCCSc1ccc(Cl)cc1.O=C(O)C(=O)O`: the “hERG current change (%, negative = inhibition) at 10uM” value was -43.5%. As for `COCCNC(=S)N(CCc1c(C)[nH]c2ccc(F)cc12)Cc1cccnc1`, the figure is -21.5%; as for `O=C(NC1CS(=O)(=O)CC1NCc1ccco1)c1ccccc1` (centres unmarked), 2.09%; as for `CCOc1ccc(C(=O)c2cnc3ccccc3c2N2CCN(CC)CC2)cc1`, -65.5%. As for `Cn1c(SCCC(=O)O)nnc1-c1ccncc1`, the “hERG current change (%, negative = inhibition) at 10uM” value is recorded as 1.73%.

For the compound `CC(C)Oc1ccccc1/C=N/NC(=O)C1CC1`, the “hERG current change (%, negative = inhibition) at 10uM” value is listed as 7.57%. With `CCn1c(SCC(=O)Nc2ccc(NC(=O)c3ccco3)c(OC)c2)nc2ccccc2c1=O`, the “hERG current change (%, negative = inhibition) at 10uM” value was -20%. Regarding `O=[N+]([O-])c1ccc(N2CCCC2)c2ncccc12`, the “hERG current change (%, negative = inhibition) at 10uM” value is 8.6%. For the compound `CCOC(=O)N1CCN(C(=O)/C(=C\c2ccc(SC)cc2)NC(=O)c2ccccc2)CC1`, the “hERG current change (%, negative = inhibition) at 10uM” value is reported as -78.5%. As for `Cc1oc2c(CN3CCCCC3C)c(O)ccc2c(=O)c1-c1ccc(Br)cc1` (centres unmarked), the figure is -50.9%; as for `CCn1cc(C(=O)NCCCN2CCC(C)CC2)c(=O)c2cc(S(=O)(=O)N(C)C3CCCCC3)ccc21`, -80%. Turning to `CN1CCN(S(=O)(=O)c2ccc(Nc3ccc(F)cc3)c([N+](=O)[O-])c2)CC1`, the “hERG current change (%, negative = inhibition) at 10uM” value is reported as -51.3%. For `O=C(Nc1cccc(Cl)c1N1CCCC1)c1ccco1`, the “hERG current change (%, negative = inhibition) at 10uM” value was 6.11%.

For the compound `Cc1cc(C)c(S(=O)(=O)N2CCN(C(=O)c3ccc4c(c3)OCO4)CC2)c(C)c1`, the “hERG current change (%, negative = inhibition) at 10uM” value stood at -31.4%. As for `Cc1cccn2c(=O)c3cc(C(=O)N(C)C)n(C)c3nc12`, the figure is 2.7%. Regarding `CC(C)CCNC(=O)C(c1ccco1)N(CCCO)C(=O)Cn1nnc(-c2ccc(F)cc2)n1` (centres unmarked), the “hERG current change (%, negative = inhibition) at 10uM” value is recorded as -20.2%. `CC#CCN1c2ccccc2[C@]23C[C@@H](C(=O)OC)N(C(=O)c4ccco4)C2=NC(C(=O)OC)=C(C(=O)OC)[C@H]13`: the “hERG current change (%, negative = inhibition) at 10uM” value is -2.03%. For `O=[N+]([O-])c1ccc(CN2CCN(c3ccc(Cl)cc3)CC2)o1`, the “hERG current change (%, negative = inhibition) at 10uM” value came to -2.29%. Regarding `Cn1c(=O)c2c(nc(CN3CCN(C(=O)c4ccco4)CC3)n2CCc2ccccc2)n(C)c1=O`, the “hERG current change (%, negative = inhibition) at 10uM” value is -66.3%.

For the compound `O=C(NCCCCc1ccccc1)c1cccc(Br)c1`, the “hERG current change (%, negative = inhibition) at 10uM” value stood at -3.79%.

Turning to `CC[n+]1ccccc1/C=C/Nc1ccccc1.[I-]`, the “hERG current change (%, negative = inhibition) at 10uM” value is on record as -44.7%. As for `Cc1ccc2nc(SCC(=O)NCc3ccco3)nc(=O)n2c1`, the figure is 8.08%. Regarding `CCN1CC(CN(C)Cc2nc(-c3ccc(Cl)cc3)no2)CC1=O` (centres unmarked), the “hERG current change (%, negative = inhibition) at 10uM” value was -59.1%. As for `CC(=O)c1ccc(NC(=O)N2CCCC(C(=O)c3ccc4c(c3)OCO4)C2)cc1` (centres unmarked), the “hERG current change (%, negative = inhibition) at 10uM” value is given as -16.4%.

Regarding `CCOC(=O)C1(CCc2ccccc2)CCN(C(=O)[C@@H]2C[C@@H](C)NC(=S)N2)CC1`, the “hERG current change (%, negative = inhibition) at 10uM” value is 6.08%.

Take `O=C(CSc1nc2ccccc2c(=O)n1Cc1ccco1)NCc1ccccc1`: the “hERG current change (%, negative = inhibition) at 10uM” value is listed as -29.3%. With `O=C(CCC1N=C2c3ccccc3N=C(SCc3ccc(F)cc3)N2C1=O)NCc1ccco1` (centres unmarked), the “hERG current change (%, negative = inhibition) at 10uM” value was -70.9%. As for `c1ccc2c(N3CCOCC3)nc(-c3ccncc3)nc2c1`, the “hERG current change (%, negative = inhibition) at 10uM” value was -31.3%.

With `CCOC(=O)C1CCN(C(=O)c2cc(S(=O)(=O)N3CCc4ccccc43)ccc2OC)CC1`, the “hERG current change (%, negative = inhibition) at 10uM” value is reported as -60.3%. As to `c1ccc(Cc2nnc3sc(-c4ccccn4)nn23)cc1`, the “hERG current change (%, negative = inhibition) at 10uM” value was -6.6%. With `CCC(C)(C)NC(=O)C(c1ccc(OC)cc1)N(C(=O)CCC(=O)Nc1cc(C)on1)C(C)(C)C` (centres unmarked), the “hERG current change (%, negative = inhibition) at 10uM” value was -27.1%. In the case of `CN(C)CCCN(C(=O)c1ccc2c(c1)CCCC2)c1nc2c(F)cccc2s1.Cl`, the “hERG current change (%, negative = inhibition) at 10uM” value is reported as -70%. For the compound `Cc1ccccc1C(=O)Nc1ccccc1N1CCCCC1`, the “hERG current change (%, negative = inhibition) at 10uM” value is listed as 8.11%.

For `CC(=O)c1cc(F)c(N2CCN(C(=O)COc3ccc(F)cc3)CC2)cc1C`, the “hERG current change (%, negative = inhibition) at 10uM” value was -76.3%.

For the compound `CN(Cc1nccs1)C(=O)C1CCC(=O)N(CCc2cccc(F)c2)C1` (centres unmarked), the “hERG current change (%, negative = inhibition) at 10uM” value is recorded as -12.4%. With `CC(/C=C/c1ccco1)=N\NC(=O)c1cc(C)[nH]n1`, the “hERG current change (%, negative = inhibition) at 10uM” value is 5.55%. Regarding `O=C(Nc1ncc(C(F)(F)F)cc1Cl)c1ccc(S(=O)(=O)N2CCOCC2)cc1`, the “hERG current change (%, negative = inhibition) at 10uM” value is on record as -13.4%.

As to `Cc1cccc(CN2CCc3c([nH]c4ccccc34)C2C(C)(C)C)n1` (centres unmarked), the “hERG current change (%, negative = inhibition) at 10uM” value is on record as 3.57%.

With `c1ccc(-n2cnc3cc(NCc4ccco4)ccc32)cc1`, the “hERG current change (%, negative = inhibition) at 10uM” value was -49.8%. For `O=C(NCc1ccccc1CN1CCCC1)c1cc2ccccc2o1`, the “hERG current change (%, negative = inhibition) at 10uM” value was -69.4%. `O=C(/C(=C/c1ccc(Cl)cc1)c1nc2ccccc2[nH]1)c1cccs1`: the “hERG current change (%, negative = inhibition) at 10uM” value is 2.82%. Consider `COc1cccc(NS(=O)(=O)c2ccc3[nH]cc(C(=O)NCCC(C)C)c(=O)c3c2)c1`, for which the “hERG current change (%, negative = inhibition) at 10uM” value is reported as 13.9%.

The record behind these values is article PMC4336329 (PLoS ONE, 2015).
